Reference: PubChem BioAssay AID2685 (National Center for Advancing Translational Sciences (NCATS), 2010)
About 2,100 (0.66%) of roughly 320,000 compounds were called active. Not shown: some 53% with an inconclusive outcome. Calls come from the whole dose curve; as a rule, active = well fitted inhibition curve with a large enough effect in the signal ratio, with a control signal flat (not every such curve was filed as active); inconclusive = small, poorly fitted or top-dose-only effect, or effect the other way, or a change in a side signal; inactive = flat fitted curve, though single readings scatter; the % refers to the signal ratio. Shown is part of a subset that was picked to be rich in actives.

Assay: qHTS Assay for Lipid Storage Modulators in Drosophila S3 Cells;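 for cell number change: cells counted by Cell Tracker Red CMTPX staining in the red channel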; for lipid storage change, negative = inhibition: % is set by controls: 0 for no effect and ±100 for the full control effect
Conditions: BODIPY lipid droplet fluorescence, 18-24 h, cells fed with added oleic acid; cell number change: measured here: cell count max response; series mostly up to 46.1 µM; lipid storage change, negative = inhibition: at the top concentration
Method in brief: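 Laser-scanning cytometry quantifies lipid droplet accumulation (500–530 nm total intensity; droplet/cell object ratio) in oleic acid-fed (400 uM added) Drosophila S3 cells treated with a concentration series. 20 uM Triacsin C defined 100% inhibition.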
Potency is the fitted concentration of half-maximal effect.

SMILES	lipid storage change, negative = inhibition	cell number change	Potency	outcome
COc1cccc(CNC(=O)CCC2CCCN(C(=O)c3cc(C)on3)C2)c1 (centres undefined)	3.38% (inactive)	6.95%	–	–
Cc1cccc(C(=O)Nc2sc3c(c2C#N)CCCCC3)c1	-3.22% (inactive)	-20.2%	–	–
O=C(NCCCN1CCCCC1)C1CCN(c2ncnc3c2nc2n3CCCCC2)CC1	5.21% (inactive)	15.5%	–	–
Cc1ccccc1NCN1C(=O)C2CCC(C)(C1=O)C2(C)C (centres undefined)	-4.09% (inactive)	-11.4%	–	–
Brc1ccccc1OCCCN1CCCCCC1	-11.1% (inactive)	5.41%	–	–
O=C(Nc1cccc(F)c1)NC1CCCCCCC1	–	14.2%	14.6 µM (active)	–
O=C(O)C1CC1C(=O)N1CCN(c2ccc(Cl)c(Cl)c2)CC1 (centres undefined)	3.52% (inactive)	16.3%	–	–
COC(=O)c1ccc(N2CCN(c3ccccc3)CC2)c(N)c1	0.528% (inactive)	6.3%	–	–
COc1ccc(NC(=O)N2CCCC(C(=O)Nc3ccccc3OC)C2)cc1 (centres undefined)	–	0.427%	–	inactive
COc1cccc(C(=O)NCCS(=O)(=O)N2CC(C)CC(C)C2)c1 (centres undefined)	27% (inactive)	28.7%	–	–
Cc1cc(C)cc(C(=O)N2CCC3(CC2)NCCc2[nH]cnc23)c1	-13.7% (inactive)	–	–	–
COc1ccc(C2NN=C(c3ccc(C)cc3)S2)cc1 (centres undefined)	2.54% (inactive)	14.2%	–	–
CCC(=O)Nc1ccc(S(=O)(=O)Nc2ccc(Cl)nn2)cc1	1.32% (inactive)	-1.17%	–	–
CCC(CC)C(=O)NCCc1ccc(S(N)(=O)=O)cc1	–	-8.96%	–	inactive
O=C(NCCCN1CCOCC1)C(=O)NCC1OCCN1S(=O)(=O)c1cc(F)ccc1F (centres undefined)	4.03% (inactive)	10.3%	–	–
COc1cc(/C=C/C(=O)OCC(=O)N2CCC(C)CC2)ccc1O	20% (inactive)	24.6%	–	–
CC(=O)c1c(C)[nH]c(C(=O)Nc2nccs2)c1C	-1.32% (inactive)	5.23%	–	–
CS(=O)(=O)Nc1cccc(C2=NN(S(=O)(=O)c3ccccc3)C(c3ccco3)C2)c1 (centres undefined)	0.748% (inactive)	-5.75%	–	–
CCOC(=O)N/N=C/c1ccc(OC)c(O)c1	0.972% (inactive)	4.89%	–	–
CN(CC(=O)NCCN1CCN(Cc2ccccc2)CC1)S(=O)(=O)c1cccc2nsnc12	-4.25% (inactive)	3.2%	–	–
COC(=O)CNC(=O)c1cc(OC)cc(OC)c1	0.076% (inactive)	7%	–	–
COc1cc2c(cc1OC)C(COc1ccc(F)cc1)N(C(C)=O)CC2 (centres undefined)	-27.7% (inactive)	-4.23%	–	–
Cc1ccc(S(=O)(=O)NN2C(=O)c3ccccc3NC2c2ccccc2)cc1 (centres undefined)	0.893% (inactive)	14.4%	–	–
Cc1cc(C)nc(N2CCCC(C(=O)NC3CC3)C2)n1 (centres undefined)	–	0.42%	–	inactive
Cc1cc(NC(=O)CSc2nc(C(C)(C)C)nc3ccccc23)no1	–	-18%	–	inactive

SMILES	lipid storage change, negative = inhibition	cell number change	Potency	outcome
CS(=O)(=O)c1ccccc1-c1nnc(NC(=O)c2ccc(S(=O)(=O)N3CCCC3)cc2)o1	–	–	–	inactive [at 0.0737 µM]
c1ccc(CN2CCC(N3CCC(N4CCCCCC4)CC3)CC2)cc1	–	-20.6%	0.82 µM (active)	–
CCOC(=O)N1CCN(C(=O)CN(c2cccc(C)c2)S(=O)(=O)c2ccc(C)cc2)CC1	–	6.11%	5.8 µM (active)	–
CCN=C1S/C(=C\c2cc(Br)c(O)c(OC)c2)C(=O)N1CC	-24.6% (inactive)	-10.5%	–	–
CCNc1oc(/C=C/c2ccc(OCC)cc2)nc1C#N	-17.7% (inactive)	-11.4%	–	–
CC(C)(C)[C@H]1CCC(=O)N([C@H](CC#N)Cc2ccccc2)CC1	–	-9.71%	0.326 µM (active)	–
NS(=O)(=O)c1ccc(CCNC(=O)c2ccc3c(c2)OCCO3)cc1	-3.84% (inactive)	12.5%	–	–
COC(=O)c1ccc(NC(=S)NCc2ccco2)cc1	-4.68% [at 9.22 µM] (inactive)	-29.4%	–	–
COCCN(C(=O)C(=O)NC1CCCC1)C(C(=O)NC1CCCC1)c1ccccc1F (centres undefined)	-0.455% (inactive)	6.8%	–	–
O=C1NCC(COCc2ccco2)O1 (centres undefined)	–	0.961%	16.4 µM (active)	–
CSc1nnc2c(n1)[nH]c1c(C)cccc12	15.9% (inactive)	-19.5%	–	–
O=C(Nc1ccc(S(=O)(=O)N2CCOCC2)cc1)c1ccccc1	-6.47% (inactive)	-4.33%	–	–
CC(C)CNS(=O)(=O)c1ccc(OCC(=O)Nc2ccc3c(c2)OCCO3)cc1	–	–	–	inactive
COc1ccc(NS(=O)(=O)c2ccc3c(c2)N(C(C)=O)CC(C)S3)c(OC)c1 (centres undefined)	–	6.52%	–	inactive
COc1ccc(NC(=O)CN(c2ccc([N+](=O)[O-])cc2)S(=O)(=O)c2ccccc2)c(OC)c1	5.04% (inactive)	-1.88%	–	–
Cc1cc(=O)oc2cc(OCC(=O)OCC(=O)N(C)C3CCS(=O)(=O)C3)ccc12 (centres undefined)	-5.08% (inactive)	7.81%	–	–
Cc1cccc(N2CC(C(=O)Nc3nnc(SCc4cccnc4)s3)CC2=O)c1 (centres undefined)	–	0.463%	–	inactive
COc1ccc(C(=O)OCC(=O)NCCCc2ccccc2)c(OC)c1	7.81% (inactive)	26.9%	–	–
CC(C)C(=O)N1CCN(c2ccccc2NC(=O)COc2ccccc2)CC1	–	-6.41%	–	inactive
O=C(CCc1nc2ccccc2c(=O)[nH]1)OCc1cccc(C(F)(F)F)c1	-1.93% (inactive)	-19.1%	–	–
Cc1ccc(C(=O)Nc2ccc(N3CCN(C)CC3)cc2)cc1C	-16.1% (inactive)	4.5%	–	–
O=C(Cn1nnc2ccccc21)c1ccc([N+](=O)[O-])cc1	1.88% (inactive)	9.12%	–	–
COC(=O)CC1NCCNC1=O (centres undefined)	–	-8.44%	0.0326 µM (active)	–
COC(=O)N1[C@H](Cc2ccccc2)C=C[C@]1(C)C(=O)NCc1ccccn1	-3.63% (inactive)	11.5%	–	–
O=C(Nc1nncs1)c1ccc2c(c1)OCO2	–	11.7%	4.61 µM (active)	–

SMILES	lipid storage change, negative = inhibition	cell number change	Potency	outcome
Cc1cccc(Nc2nc(N)nc(CN3CCN(c4ccc(F)cc4)CC3)n2)c1	13.2% (inactive)	-18.7%	–	–
COc1cc(-c2nnc(SC(C)C(=O)Nc3c(C)n(C)n(-c4ccccc4)c3=O)o2)cc(OC)c1OC (centres undefined)	–	-15.3%	25.9 µM (active)	–
OCC1(CCc2ccccc2)CCN(Cc2ccccc2Cl)CC1	5.38% (inactive)	4.39%	–	–
CCCc1cc2c(=O)c(-c3ccccn3)c(C)oc2cc1O	11.3% (inactive)	-9.21%	–	–
COc1ccc(NC(=O)C2CCCN(S(=O)(=O)c3cccnc3)C2)c(OC)c1 (centres undefined)	-0.456% (inactive)	12.4%	–	–
COc1ccc(C(=O)NCC2(c3ccccc3)CCOCC2)cc1	3.47% (inactive)	16.9%	–	–
Cc1ccc(C(=O)NCC(=O)OCC(=O)Nc2ccc(Cl)cn2)cc1	–	-28.4%	3.66 µM (active)	–
CCOc1ccc(S(=O)(=O)NC2CCCCCC2)cc1	6.04% (inactive)	1.37%	–	–
Cc1nc(CS(=O)c2ccc(Cl)cc2)cc(N2CCOCC2)n1 (centres undefined)	-9.48% (inactive)	-22.4%	–	–
Cc1ccc(OCc2ccc(C(=O)NCC3CCCO3)cc2)cc1 (centres undefined)	8.3% (inactive)	13.4%	–	–
Cc1c(C)c2ccc(OCC(=O)N3CC[C@@]4(O)CCCC[C@H]4C3)cc2oc1=O	-15.4% (inactive)	0.17%	–	–
CCCn1c(=O)c2sccc2n2c(CCCC(=O)NC3CCN(Cc4ccccc4)CC3)nnc12	–	6.65%	–	inactive
Nc1c(Cl)c(Cl)nc(C(=O)OCC(=O)NC2CCCCC2)c1Cl	–	-8.54%	9.2 µM (active)	–
COc1ccc(C(=O)NNC(=S)NC(=O)c2ccco2)cc1	-27% (inactive)	1.44%	–	–
Cc1cccn2c(CN(C)CC3Cc4ccccc4O3)c(C(=O)N3CCCCC3)nc12 (centres undefined)	6.24% (inactive)	-1.06%	–	–
CCOC(=O)CSc1ccc(S(=O)(=O)N2CCCCC2)cc1[N+](=O)[O-]	11.2% (inactive)	12.9%	–	–
COc1ccccc1N(CC(=O)NCc1ccc(F)cc1)C(=O)CCC(=O)Nc1nccs1	–	-10.4%	–	inactive
COc1ccccc1C(=O)N/N=C(\C)CC(=O)Nc1ccc2c(c1)OCCO2	–	22.4%	16.4 µM (active)	–
Cn1c(-c2sc3cc(C(F)(F)F)cnc3c2-c2cccs2)n[nH]c1=S	-9.3% (inactive)	-11.9%	–	–
CN(C)C(=O)C(OC(=O)c1ccc2c(c1)CCCC2)c1ccccc1 (centres undefined)	–	15.3%	0.58 µM (active)	–
CC1CN(C(=O)c2cccc(C(=O)N3CC(C)OC(C)C3)c2)CC(C)O1 (centres undefined)	–	7.82%	18.4 µM (active)	–
O=[N+]([O-])c1ccc(S(=O)(=O)NCCc2ccncc2)cc1	11.3% (inactive)	17.1%	–	–
COc1cc(/C=C/C(=O)OCC(=O)c2c[nH]c3ccccc23)ccc1OC(F)F	-0.565% (inactive)	-14.2%	–	–
Cc1ccc(C(=O)NC(C(=O)OCc2cn3cc(Cl)ccc3n2)C(C)C)cc1 (centres undefined)	–	6.32%	5.17 µM (active)	–
Cc1c(N(C(=O)c2cnccn2)C2(C(=O)NC3CCCC3)CCCCC2)c(=O)n(-c2ccccc2)n1C	-2.91% (inactive)	-4%	–	–

SMILES	lipid storage change, negative = inhibition	cell number change	Potency	outcome
COc1ccc(Nc2c3c(nc4ccc(C)cc24)CCC3)cc1	–	0.901%	20.6 µM (active)	–
CCCCC(=O)NC1(C(F)(F)F)C(=O)Nc2c1c(=O)n(C)c(=O)n2C (centres undefined)	–	-5.38%	18.4 µM (active)	–
Cc1cccc(-c2ccc3ncnc(NCc4cc(C)cs4)c3c2)c1	-4.08% (inactive)	8.79%	–	–
CCc1cc(=O)oc2c(C)c(OC(C)C(=O)N3CCC[C@@H]3C(=O)O)ccc12 (some centres undefined)	-7.03% (inactive)	15.4%	–	–
COc1ccc(-n2c(=S)[nH]c3cc(C(=O)Nc4ccc(F)cc4)ccc3c2=O)c(OC)c1	–	32.1%	16.4 µM (active)	–
Cc1ccc(C(c2sc3ncnn3c2O)N2CC(C)CC(C)C2)cc1 (centres undefined)	-14% (inactive)	-0.62%	–	–
COc1ccc(OC)c(S(=O)(=O)N2CCN(c3ccccn3)CC2)c1	-23.4% (inactive)	-24%	–	–
CCN(C(=O)c1ccccc1Cl)c1ccccc1	–	–	23.1 µM (active)	–
CCOC(=O)c1nc(Nc2ccc(C(C)=O)cc2)c2ccccc2n1	-4.14% (inactive)	-13.6%	–	–
CCCSC1=N/C(=C\c2ccc([N+](=O)[O-])o2)C(=O)S1	17.3% (inactive)	18.4%	–	–
Cc1cc(C)cc(C(=O)N2CCN=C2SCc2ccc([N+](=O)[O-])cc2)c1	–	28.4%	16.4 µM (active)	–
CC12COC3(C(=O)Nc4ccccc4F)CC1CCC32C (centres undefined)	0.0813% (inactive)	-23.5%	–	–
O=C(NCCOc1ccccc1)C1CCCN1C(=O)c1cccs1 (centres undefined)	-2.36% (inactive)	-1.16%	–	–
Cc1ccc(S(=O)(=O)NCC(=O)OCc2cc(=O)oc3c(C)c(C)ccc23)cc1C	13.6% (inactive)	11.5%	–	–
S=C(Nc1ccc(Cl)cc1)NN1CCOCC1	-0.69% (inactive)	-1.28%	–	–
CC(C)CN(C(=O)C1CCCC1)C1CCS(=O)(=O)C1 (centres undefined)	-4.14% (inactive)	-27.9%	–	–
CC(=O)c1ccc([N+](=O)[O-])c(CS(=O)(=O)c2ccc(Cl)cc2)c1	13% (inactive)	12.3%	–	–
CN=C(Nc1ccc(C(=O)OC)s1)c1ccccc1	–	–	–	inactive
O=C1Nc2ccccc2C1(O)Cc1ccccn1 (centres undefined)	-6.05% (inactive)	-9.38%	–	–
COc1ccc(CCCC(=O)NC2CCCCC2)cc1	18.2% (inactive)	0.276%	–	–
Cc1ccc(C(=O)Cn2c3[n+](c4ccccc42)CC(O)CS3)cc1 (centres undefined)	8.6% (inactive)	25.2%	–	–
Cc1cc([N+](=O)[O-])nn1CC(=O)NC(C)c1ccccc1 (centres undefined)	8.15% (inactive)	-17.7%	–	–
